# Screens from PubChem BioAssay.
# The list is not random: actives were taken first. Their share in the collection is about 19%.
# HT1080 IDH1KD tx – HT-1080 IDH1 knockdown cell toxicity (counter line); HT-1080 IDH1 knockdown viability, ATP luminescence, 48 h; Potency, µM (series often up to 46.1 µM), without a hit: at the top dose activity, negative = toxicity, hits mostly cytotoxic; 2% of 360,000 active; AID 686971;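 note: potency is the fitted concentration of half-maximal effect; 0% = DMSO wells and -100% = cell-free medium wells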
#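 After a 2 h attachment period, IDH1KD HT-1080 cells took pin-transferred compound for 48 h at 37 °C; ATP-based luminescence after 10 min room-temperature reagent incubation reported viability.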
# TDP1 cell CPT – DT40-hTDP1 cell growth loss with CPT. chicken DT40 Tdp1-/-;hTDP1 cells + 20 nM CPT, ATP luminescence, 48 h. Potency, µM (doses to about 46.2 µM), for the others: at the top dose activity change, negative = growth inhibition, actives largely listed as inhibitors. 12% of 420,000 active. AID 686979; note: potency is the fitted concentration of half-maximal effect; nearly all actives have a fitted effect of over 55% in size
#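 Chicken DT40 Tdp1-/- cells complemented with human TDP1, 400 cells/well, exposed to compounds plus 20 nM camptothecin for at least 48 h at 37 C; viability read as ATP content by CellTiter-Glo luminescence.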
# ELG1 repair inh – blocks ELG1-dependent DNA repair in HEK293T cells. Potency, µM (top dose mostly 46.1 µM), without a hit: at the highest dose activity change, negative = inhibition, usual class: inhibitors. HEK293T ELG1-luciferase reporter, luminescence, 16 h; DNA damage induced by 5-fluorouridine. 2.3% of 330,000 active; note: potency is the fitted concentration of half-maximal effect; nearly all actives have a fitted effect of over 55% in size
#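 Cells (2,000 per well) received 5-fluorouridine plus test compound or DMSO and were incubated 16 hr at 37 °C, 5% CO2. Luciferase activity was read by luminescence 30 min after ONE-Glo addition; signal suppression marked inhibition of damage-induced ELG1 function.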
# TDP1 cell noCPT – qHTS for Inhibitors of human tyrosyl-DNA phosphodiesterase 1 (TDP1): qHTS in cells in absence of CPT; 15% of 420,000 active; DT40 Tdp1-/- hTDP1 cells, no CPT, ATP luminescence, 48 h; Potency, µM (series often up to 46.2 µM), for the others: at the highest dose activity change, negative = growth inhibition, most hits filed as inhibitors; AID 686978, 2013; note: potency is the fitted concentration of half-maximal effect; nearly all actives have a fitted effect of over 55% in size
#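 DT40 Tdp1-/-;hTDP1 cells, no CPT (DMSO vehicle only), 400 cells/well; compounds pin-transferred; ≥48 hr, 37 °C; CellTiter-Glo 30 min RT dark, luminescence read.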
# HT1080NT lethal – kills 2HG-producing HT-1080-NT fibrosarcoma cells. AID 686970. Potency, µM (top dose mostly 46.1 µM), inactives show at the highest dose activity, negative = less viability, actives largely listed as cytotoxic. 1.6% of 360,000 active. HT-1080-NT fibrosarcoma viability, CellTiter-Glo ATP luminescence, 48 h;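 note: NT is the 2HG producing partner of a matched IDH1 knockdown line; potency is the fitted concentration of half-maximal effect; 0% = DMSO-treated cells and -100% = media-only wells without cells; nearly all actives have a fitted effect of over 55% in size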
#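 750 cells/well, RPMI + 5% FBS; 2 h settle, compound pin-transfer, 48 h at 37 degrees C. CellTiter-Glo 10 min RT, luminescence. Normalized to DMSO and media-only wells.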
# IL1B secr inh – inflammasome signaling inhibition, IL-1 beta readout; 4.7% of 360,000 active; THP-1 LPS/ATP IL-1B secretion, AlphaLISA, 16 h; hits give low values; activity change, % at 57.5 µM; in the data active = activity change below about -50%; inconclusive = mostly about -30% to -49%
#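 Secreted IL-1B measured by AlphaLISA bead assay after 16 h compound exposure of THP-1 cells; compounds (final up to 57.5 uM) added 1 h before LPS (250 ng/mL) and ATP (1.25 mM) stimulation; lower signal means less secretion.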
# Starred values were filed as active, the others as inactive; ? = inconclusive; . = no result given; ! = not active in a repeat; [ ] = remark or other dose. Unless noted, calls come from the whole dose curve; as a rule, active = well fitted curve in the direction sought with a large enough effect; inconclusive = small, poorly fitted or top-dose-only effect, or another doubt; inactive = no such curve, though single readings can be large; an effect the other way counts as inactive or inconclusive. Unless noted, % is set by controls: 0 for no effect and ±100 for the full control effect.
SMILES,HT1080 IDH1KD tx,TDP1 cell CPT,ELG1 repair inh,TDP1 cell noCPT,HT1080NT lethal,IL1B secr inh
O=C(c1csnn1)N1CCC2(CC1)CCN(c1ccccc1)CC2,.,10.5%,.,?,.,.
C1CCC(NC(=NC2C3CC4CC(C3)CC2C4)N2CCOCC2)CC1 (stereo not given),.,28.6µM*!,.,22.7µM*,.,.
Cc1cccc(C)c1NC(=O)CN1CCN(c2ccc(C(F)(F)F)cn2)CC1,-26.1%,14.6µM*,.,11.6µM*,-4.8%,6.0
CCOc1ccc(S(=O)(=O)N(CC(=O)NCCSc2ccc(C)cc2)c2ccccc2)cc1,.,-19.5%,.,-19.1%,.,.
O=[N+]([O-])c1ccc(C(c2sc3nc(-c4ccco4)nn3c2O)N2CCC3(CC2)OCCO3)cc1 (stereo not given),.,10.4%,.,6.2%,.,.
O=C(c1ccco1)N1CCC2CC1c1c(Cl)cccc12 (stereo not given),-6.1%,?,.,?,-7.8%,24.2
Cn1c(N)c(C(=O)COC(=O)/C=C/c2ccccc2Cl)c(=O)n(C)c1=O,8.8%,?,?,?,8.7%,1.4
Cc1ncc2c(c1CNC(=O)c1cncs1)CCN(C(=O)c1cccc(-c3cccc(F)c3)c1)C2,.,-0.4%,.,-19.2%,.,.
O=C(Nc1ccccc1)C1Cc2c(-c3cccc(F)c3)ccnc2O1 (stereo not given),-16.2%,20.6µM*,.,?,4.4%,-62.7*
COc1cc(OC)c(-c2nn3c(-c4cc(C)[nH]n4)nnc3s2)cc1OC,.,7.08µM*,.,4.47µM*,.,.
CC1(C)C=Cc2cc3ccc(=O)oc3cc2O1,-9.6%,14.6µM*!,?,8.2µM*!,?,-10.2
CCOC(=O)c1nc(Nc2ccc(C)cc2)c2ccccc2n1,-21.3%,20.6µM*,?,13µM*,-20.7%,?
Cc1ccc(S(=O)(=O)CCNC(=O)Cc2ccc(Cl)cc2)cc1,-2.4%,23.6%,-4.5%,-14.2%,8.8%,-11.3
c1ccc(-c2cc(CSc3nc4ccccc4[nH]3)on2)cc1,-16.4%,11.6µM*,-22.1%,20.6µM*,-17.0%,49.9
Cc1nn2c(=O)[nH]cnc2c1Cl,9.3%,-16.5%,.,-8.1%,4.5%,16.9
Cc1ccc(NC(=O)/C(C#N)=C/c2ccc(C)o2)cc1,.,-7.2%,.,-17.5%,.,.
CC1(C)N=C(N)N=C(N)N1c1ccc(OCC(=O)Nc2ccccc2)c(Cl)c1,0.366µM*,1.16µM*,.,0.731µM*,0.731µM*,-21.2
COCc1nc2cccnc2n1C1CCN(S(=O)(=O)N(C)C)CC1,.,2.6%,.,-0.9%,.,.
COc1ccc(Cn2c(CNC(=O)Cc3ccc(OC)c(OC)c3)nc3cccnc32)cc1,.,-19.1%,.,-25.2%,.,.
c1coc(-c2nc3ccccc3nc2-c2ccco2)c1,?,18.4µM*,17.7%,?,-20.5%,?
CN1CCN(C(CNC(=O)C(=O)Nc2ccccc2C#N)c2ccc3c(c2)OCO3)CC1 (stereo not given),.,5.2%,.,1.3%,.,.
O=C(/C=C/c1c(F)cccc1Cl)c1ccc(O)cc1,?,?,17.8%,23.1µM*,?,?
COc1ccc(C(C(=O)Nc2ccc3c(c2)OCCO3)n2c(=O)c(-c3cc4ccccc4[nH]3)nc3ccccc32)cc1 (stereo not given),-9.5%,?,.,?,-9.4%,-13.2
CCOc1ccc(CCNC(=O)CCn2c(=O)c3cccn3c3cccnc32)cc1,.,4.8%,.,-24.9%,.,.
Cc1cc(C)cc(NC(=O)CSc2nnc(CNC(=O)c3c(F)cccc3Cl)o2)c1,.,18.1%,.,-4.3%,.,.
SMILES,HT1080 IDH1KD tx,TDP1 cell CPT,ELG1 repair inh,TDP1 cell noCPT,HT1080NT lethal,IL1B secr inh
Cc1ncc2c(c1CNC(=O)c1cncs1)CCN(C(=O)c1ccc(-c3ccccc3)cc1)C2,.,-2.2%[9.04 µM],.,-24.6%,.,.
CCOC(=O)C1=NNC(C(=O)c2ccc(C)cc2)C1c1ccc(C)cc1 (stereo not given),-4.7%,?,11.5%,16.4µM*,-1.3%,-5.6
CCOc1cc(CNCC(C)C)c(Cl)cc1OCC(=O)Nc1ccccc1,-21.0%,?,8.3%,?,-25.6%,-4.2
Cc1ccc(/C=N/Nc2cc(C)nc(N3CCOCC3)n2)cc1,-19.7%,10.2%,?,?,-16.6%,-7.0
O=C(Oc1ccccc1)N1CCC2(CC1)CCN(c1ccccc1)CC2,.,?,.,18.4µM*,.,.
c1ccc(Oc2nnc(-c3cccs3)c3ccccc23)cc1,0.7%,-2.1%,-3.0%,?,-1.5%,17.8
C=CCNC(=O)c1onc(CCl)c1C(=O)OC,25.9µM*,23.1µM*,3.3%,?,?,110.2
COC(=O)c1cc(=O)nc(NN=Cc2ccco2)s1,11.7%,-20.2%,.,15.5%,19.0%,0.0
COc1ccccc1N(C)S(=O)(=O)c1ccc(C(=O)NC(C)(C)C)cc1,1.0%,-23.1%,?,-5.7%,10.2%,4.0
Cc1cc2c3c(c1)C(C)CC(C)(C)N3C(=O)C2=C(C#N)C#N (stereo not given),2.2%,?,-10.8%,?,8.6%,-2.8
Cc1ccc(CNc2ccc(O)cc2)cc1,?,?,?,16.4µM*,?,-95.2*
CC(C)OC(=O)c1cccc(NC(=O)c2ccccc2)c1,-6.3%,13µM*,?,13µM*,-2.9%,-3.4
Cc1ccc(NC(=O)CN2C(=O)CSc3ccc(S(=O)(=O)N4CCCCC4)cc32)cc1,?,?,10.4%,-12.7%,-2.8%,-88.6*
Cc1c(OCC(=O)N[C@@H](Cc2ccccc2)C(=O)O)ccc2c1oc(=O)c1ccccc12,1.8%,5.5%,-1.9%,9.8%,9.9%,-8.8
O=C(CSc1ncc(-c2ccccc2)n1CC1CCCO1)N1CCCCC1 (stereo not given),-17.8%,-8.9%,0.0%,-16.3%,-13.8%,-13.6
Oc1ccc(C[C@H]2CNC(=S)N2C[C@H]2CCCN2C[C@H](Cc2ccccc2)N2C[C@H](Cc3ccc(O)cc3)N(CC3CCCCCC3)C2=S)cc1,18.4µM*,14.6µM*,.,16.4µM*,29.1µM*,0.0
COc1ccc(OC)c(-c2noc(CSc3nnc(Cc4ccccc4)n3-c3cccc(C)c3)n2)c1,.,18.4µM*,.,23.1µM*,.,.
O=C(CCNS(=O)(=O)c1cccc2nonc12)N1CCN(c2cccc(Cl)c2)CC1,-8.2%,?,?,11.6µM*,-10.9%,-11.6
CCN(c1ccccc1)S(=O)(=O)c1cc(C(=O)NCC(c2ccco2)N2CCCCC2)ccc1C (stereo not given),-9.8%,?,0.0%,?,-14.0%,-79.4*
O=C(c1cc(C(F)(F)F)cc(C(F)(F)F)c1)N1CCC2(CC1)CCN(c1ccncc1)CC2,.,25.9µM*,.,18.4µM*,.,.
